Among the test systems are RPMI-8226 leukemia; OVCAR-8 ovarian; OVCAR-4 ovarian; SK-OV-3 ovarian; IGROV1 ovarian; OVCAR-3 ovarian; HS 578T breast; NCI/ADR-RES ovarian; T-47D breast; OVCAR-5 ovarian.
What all share (assay): NCI-60 one-dose screen, 48 h (100 = growth as untreated, 0 = no growth, -100 = all killed)
Details in all cases: 10 µM

About 83,000 compounds went through this panel and 20% of them were active in at least one assay; those are over-represented in the sample as a whole.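 Activity criterion: percent growth below 10, measured after cells in 96-well plates were exposed to a single compound concentration for 48 hours.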 Unmarked numbers belong to inactive results. Activity calls are given as the source filed them.

The record followed here is PubChem BioAssay (NCI).

In the case of `O=C1/C(=C\c2ccc(Br)cc2)CN(C(=O)c2ccccc2F)C/C1=C\c1ccc(Br)cc1`, the growth is -37.7% (active) in the test with RPMI-8226 leukemia; 1.47% (active) in the test on OVCAR-8 ovarian; 18.2% in the test on OVCAR-4 ovarian; 27.2% in the test with SK-OV-3 ovarian; -31.4% (active) in the test on IGROV1 ovarian; -52.6% (active) with OVCAR-3 ovarian. Besides, the values for the growth in the test on HS 578T breast, in the test with NCI/ADR-RES ovarian and in the test on T-47D breast were 24.1%, 12.7% and 53.3%, respectively.

As to `CCN(CC)CCCOCCCNc1cc(OC)cc2cccnc12`, the growth was 80.3% in the test on RPMI-8226 leukemia; 92.1% with OVCAR-8 ovarian; 26.6% with OVCAR-4 ovarian; 97.3% in the test on SK-OV-3 ovarian; 75.2% with IGROV1 ovarian; 65.9% with OVCAR-3 ovarian. For the same compound, the growth with HS 578T breast is 100%; with NCI/ADR-RES ovarian, 95.4%; with T-47D breast it was 33.9%.

In the case of `Nc1nc(N=Nc2ccc(O)cc2)cc(=O)[nH]1`, the growth is 106% in the test on RPMI-8226 leukemia; 97.2% with OVCAR-8 ovarian; 104% in the test on OVCAR-5 ovarian; 104% with SK-OV-3 ovarian; 109% with IGROV1 ovarian; 125% in the test on OVCAR-3 ovarian. Also, the results for the growth in the test with HS 578T breast, with NCI/ADR-RES ovarian and in the test with T-47D breast were 108%, 94.6% and 95.7%, respectively.

`COC(=O)C1(C)Cc2cc(OC(C)=O)c(OC(C)=O)cc2N1` (stereo not given): the growth in the test with RPMI-8226 leukemia was 23.6%; with OVCAR-8 ovarian, 85.2%; in the test with OVCAR-4 ovarian, 57.8%; in the test on SK-OV-3 ovarian it was 98.4%; in the test with IGROV1 ovarian, 27.1%; with OVCAR-3 ovarian it was 67.2%. Besides, the growth in the test with HS 578T breast was 88.7%; in the test with NCI/ADR-RES ovarian, 80.6%; with T-47D breast, 42.6%.

Consider `CCN(CC)CCNC(=O)c1ccc(NC(C)=O)cc1`, for which the growth in the test with RPMI-8226 leukemia was 112%; with OVCAR-8 ovarian, 106%; with OVCAR-4 ovarian, 108%; in the test on SK-OV-3 ovarian, 102%; with IGROV1 ovarian, 112%; with OVCAR-3 ovarian, 121%. The growth is 99.8% in the test with HS 578T breast, 96.9% in the test with NCI/ADR-RES ovarian and 99.7% in the test with T-47D breast.

As to `Cn1c([N+](=O)[O-])cnc1/C=C1\Oc2ccccc2C1=O`, the growth in the test with RPMI-8226 leukemia is -7.1% (active); in the test with OVCAR-8 ovarian, -26% (active); in the test with OVCAR-4 ovarian it was 10.5%; in the test on SK-OV-3 ovarian it was -15.9% (active); in the test on IGROV1 ovarian it was -29.5% (active); with OVCAR-3 ovarian, -21% (active). For the same compound, the growth was -21.8% (active) in the test on HS 578T breast and -5.9% (active) in the test on NCI/ADR-RES ovarian.

As for `O=C(Nc1cccc(-n2cc(-c3ccncc3)c(-c3cc(O)cc(Cl)c3)n2)c1)c1cc(C(F)(F)F)cc(C(F)(F)F)c1`, the growth was 32.1% in the test with RPMI-8226 leukemia; 39.6% in the test on OVCAR-8 ovarian; 70.7% with OVCAR-5 ovarian; 68.8% in the test with SK-OV-3 ovarian; 73% in the test on IGROV1 ovarian; 15.2% with OVCAR-3 ovarian. Further, the growth with HS 578T breast was 65.9%; with NCI/ADR-RES ovarian, 46.9%; in the test on T-47D breast, 26.3%.

For the compound `COc1ccc(Cn2c(C(N)=O)cc3c2-c2nc(N)ncc2CCC3)cc1`, the growth is 85.5% in the test on RPMI-8226 leukemia; 98.6% in the test with OVCAR-8 ovarian; 99.7% in the test with OVCAR-4 ovarian; 104% in the test with SK-OV-3 ovarian; 101% with IGROV1 ovarian; 107% in the test on OVCAR-3 ovarian. Also, the results for the growth in the test with HS 578T breast, in the test on NCI/ADR-RES ovarian and in the test with T-47D breast were 91.3%, 110% and 104%, respectively.

With `Oc1[nH]c2ccc(Cl)cc2c1/C=c1/ccc2c(c1)N=C(c1cc(F)cc(F)c1)N=2`, the growth in the test on RPMI-8226 leukemia was 74.4%; in the test on OVCAR-8 ovarian, 77%; in the test with OVCAR-5 ovarian, 86.8%; in the test on SK-OV-3 ovarian, 68%; in the test with IGROV1 ovarian, 53.6%; with OVCAR-3 ovarian, 7.12% (active). For the same compound, the growth in the test with HS 578T breast is 63%; in the test on NCI/ADR-RES ovarian, 54.2%; in the test with T-47D breast it was 88.4%.
